Source: PMC5540273 (PLoS ONE, 2017)

Legend:
Conditions in all cases: concentration: 1 μM, replicates: in singlicate; n = 1
PHKG1 = tested on: PHKG1
PHKG2 = tested on: PHKG2
PIK3C2B = tested on: PIK3C2B
PIK3C2G = tested on: PIK3C2G
PIK3CA = tested on: PIK3CA
PIK3CB = tested on: PIK3CB
PIK3CD = tested on: PIK3CD
PIK3CG = tested on: PIK3CG
PIK4CB = tested on: T1, PIK4CB
T1 construct: gene PI4KB

PIKFYVE = tested on: PIKFYVE
PIM1 = tested on: PIM1
PIM2 = tested on: PIM2
PIM3 = tested on: PIM3
PIP5K1A = tested on: PIP5K1A
PIP5K1C = tested on: PIP5K1C
PIP5K2B = tested on: PIP5K2B
PIP5K2C = tested on: T2, PIP5K2C
T2 construct: gene PIP4K2C

PKAC-alpha = tested on: T3, PKAC-alpha
T3 construct: gene PRKACA

PKAC-beta = tested on: T4, PKAC-beta
T4 construct: gene PRKACB

PKMYT1 = tested on: PKMYT1
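Further: KINOMEscan kinase panel screen.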

Row | Structure (SMILES) | %Inh (PHKG1) | %Inh (PHKG2) | %Inh (PIK3C2B) | %Inh (PIK3C2G) | %Inh (PIK3CA) | %Inh (PIK3CB) | %Inh (PIK3CD) | %Inh (PIK3CG) | %Inh (PIK4CB) | %Inh (PIKFYVE) | %Inh (PIM1) | %Inh (PIM2) | %Inh (PIM3) | %Inh (PIP5K1A) | %Inh (PIP5K1C) | %Inh (PIP5K2B) | %Inh (PIP5K2C) | %Inh (PKAC-alpha) | %Inh (PKAC-beta) | %Inh (PKMYT1)
1 | COc1ccc(CNC(=O)NC2CCN(c3ccnc(Nc4cc(OC)c(OC)c(OC)c4)n3)C2)cc1 (stereo not drawn) [GSK1379748] | 0% | 31% | 0% | 0% | 0% | 0% | 3% | 0% | 46% | 6% | 7% | 0% | 0% | 36% | 73% | 7% | 87% | 0% | 0% | 3%
2 | Cn1ccc2ncnc(Oc3cccc(C(=O)Nc4ccccc4)c3)c21 | 0% | 0% | 0% | 0% | 0% | 15% | 27% | 0% | 2% | 10% | 1% | 0% | 14% | 0% | 0% | 17% | 8% | 8% | 0% | 16%
3 | Cc1csc(-c2nc(Nc3ccncc3)c3ccccc3n2)n1 [GW869640] | 14% | 1% | 37% | 31% | 13% | 50% | 26% | 30% | 57% | 78% | 31% | 0% | 17% | 0% | 29% | 2% | 2% | 14% | 44% | 16%
4 | Cc1ccc(-c2cc(-c3c[nH]nc3-c3ccccn3)ccn2)cc1 [GW684088] | 0% | 27% | 0% | 1% | 2% | 8% | 1% | 4% | 2% | 30% | 20% | 0% | 2% | 50% | 71% | 8% | 67% | 30% | 0% | 0%
5 | CC1=C(C(=O)Nc2cc3cn[nH]c3cc2F)C(c2ccc(C(F)(F)F)cc2)CC(=O)N1 (stereo not drawn) [GSK429286] | 0% | 0% | 0% | 0% | 0% | 0% | 34% | 0% | 0% | 0% | 0% | 0% | 0% | 0% | 10% | 17% | 11% | 45% | 60% | 17%
6 | Clc1cc(Cl)cc(Nc2ccnc(Nc3cc(Cl)cc(Cl)c3)n2)c1 [GSK175726] | 0% | 0% | 6% | 0% | 5% | 40% | 38% | 3% | 0% | 1% | 20% | 0% | 0% | 9% | 39% | 7% | 26% | 10% | 0% | 8%
7 | CCCc1ccc(S(=O)(=O)NC2CCN(c3ccnc(Nc4ccc(F)cc4)n3)C2)cc1 (stereo not drawn) [GSK1379715] | 0% | 0% | 0% | 0% | 0% | 0% | 34% | 0% | 0% | 0% | 0% | 0% | 0% | 19% | 42% | 10% | 47% | 81% | 0% | 12%
8 | Cc1cccc(-c2cc(Nc3ccncc3)c3ccccc3n2)n1 [GSK223675] | 0% | 1% | 4% | 0% | 7% | 0% | 0% | 7% | 21% | 23% | 23% | 0% | 19% | 0% | 25% | 4% | 8% | 0% | 0% | 0%
9 | Cl.Oc1ccc(-c2nc(-c3ccccc3)[nH]c2-c2ccncc2)cc1 [SB-428218] | 49% | 0% | 0% | 0% | 0% | 0% | 0% | 0% | 0% | 46% | 44% | 0% | 42% | 72% | 49% | 0% | 58% | 0% | 16% | 14%
10 | Fc1cc(Cl)ccc1Nc1ccnc2cc(I)ccc12 [GW551191] | 0% | 0% | 0% | 0% | 0% | 0% | 0% | 0% | 0% | 0% | 22% | 0% | 6% | 0% | 30% | 0% | 10% | 0% | 0% | 1%
11 | COc1ccccc1CNC(=O)c1cc(C(=O)c2ccccc2C)c[nH]1 [GSK364507] | 1% | 0% | 0% | 0% | 0% | 0% | 0% | 0% | 16% | 0% | 0% | 0% | 0% | 0% | 26% | 8% | 25% | 0% | 0% | 0%
12 | Cc1cccc(-c2nc(-c3ccc(S(C)(=O)=O)cc3)sc2-c2ccnc(NCCc3ccccc3)c2)c1 | 0% | 9% | 0% | 18% | 1% | 11% | 26% | 17% | 0% | 0% | 0% | 9% | 0% | 2% | 17% | 22% | 7% | 0% | 17% | 0%
13 | O=C(Nc1n[nH]c2nc(-c3nccs3)c(Br)cc12)C1CC1 [SB-742251] | 0% | 0% | 0% | 0% | 0% | 0% | 0% | 0% | 0% | 14% | 0% | 0% | 0% | 7% | 67% | 23% | 27% | 0% | 0% | 3%
14 | COC(=O)c1c(-c2ccccc2)c2cc(C(=O)O)ccc2c(=O)n1Cc1ccccc1 | 0% | 24% | 3% | 0% | 0% | 13% | 0% | 7% | 0% | 2% | 0% | 0% | 0% | 18% | 17% | 22% | 13% | 0% | 24% | 0%
15 | Cc1cccc(-c2nc(Nc3ccncc3)c3ccccc3n2)n1 [GW855857] | 47% | 3% | 0% | 0% | 0% | 0% | 0% | 0% | 0% | 57% | 0% | 18% | 0% | 10% | 40% | 0% | 18% | 23% | 30% | 0%
